Measured values as given in PubChem BioAssay AID463173 (ICCB-Longwood Screening Facility, Harvard Medical School, 2010).
Hit rate of the full screen: of about 52,000 compounds, about 4,300 (8.3%) were called active. No stated cut-off is given here; in the data, active means survival mostly below about 52% (no sharp cut-off); inactive means mostly above about 56%. The full list was thinned out, with actives kept by preference.

Test system: DeltatarO mutant
Test: S. aureus survival, RN4220 and DeltatarO strains – OD600, teichoic acid synthesis inhibitors, primary screen (AID 463173)
Conditions: S. aureus RN4220 wild type/DeltatarO growth, OD600, 18 h, stronger effect = lower value, screened at 18.75 µg/mL (by protocol)

Structure (SMILES) | survival
COc1ccc(-c2noc(CNC(=O)c3ccco3)n2)cc1 | 87% (inactive)
CCOc1ccc(NC(=O)c2cc3cc4cc(OC)ccc4nc3s2)cc1 | 82% (inactive)
Cc1ccc(Cl)c2sc(NC(=O)c3ccc(S(=O)(=O)N4CCCC4)cc3)nc12 | 63% (inactive)
COCCNC(=O)CCCn1c(SCc2ccccc2Cl)nc2c(sc3ccccc32)c1=O | 129% (inactive)
CC(C)N1CC2=C(OC(N)=C(C#N)C2c2cccnc2)/C(=C/c2cccnc2)C1 (centres undefined) | 85% (inactive)
Cc1ccccc1OCC(=O)Nc1nnc(S(=O)(=O)N2CCCC2)s1 | 42% (active)
COc1ccccc1C(=O)n1nc(-c2cccnc2)nc1NCc1ccccc1 | 64% (inactive)
Cc1cc(C)n(-c2nc3cc(Cl)ccc3nc2N2CCN(c3ccccc3F)CC2)n1 | 98% (inactive)
CC(C)CS(=O)(=O)c1oc(-c2ccc(F)cc2)nc1S(=O)(=O)c1ccccc1 | -4% (active)
CCC(=O)N1c2ccc(S(=O)(=O)NCCc3ccccc3)cc2CC1C (centres undefined) | 77% (inactive)
CCCCSc1nnc2c(n1)OC(c1ccc(C)s1)Nc1ccccc1-2 (centres undefined) | 41% (active)
CN(C)c1cccc(C(=O)N2CCC(c3ccncc3)CC2)c1 | 88% (inactive)
Cc1ccc(C)c(NC(=O)Cn2cc(S(=O)(=O)N3CCCC3)c(S(=O)(=O)N3CCCC3)c2)c1 | 94% (inactive)
COc1ccccc1N1CCN(c2ncc3c(n2)CCN(Cc2ccccc2F)C3)CC1 | 89% (inactive)
O=C1C(c2ccc(F)cc2)N(Cc2ccccc2Cl)C(=O)CN1C1CCCCC1 (centres undefined) | 81% (inactive)
COc1ccc(C(CC(=O)Nc2cc(Cl)c(OC)cc2OC)N2Cc3ccccc3C2=O)cc1 (centres undefined) | 0% (active)
CC(=O)Nc1nonc1-c1nnc(SCC(=O)Nc2ccccc2)n1-c1ccccc1 | 39% (active)
COc1ccccc1CNC(=O)c1ccc(CSc2nc3ccncc3n2Cc2ccccc2C)cc1 | 74% (inactive)
Cc1ccccc1Nc1c(-c2ccc(Cl)cc2)nc2c(C)cccn12 | 69% (inactive)
COc1ccc(C2C=C(c3ccc(Cl)cc3)Nc3nc(NC(=O)CCC(=O)O)nn32)cc1 (centres undefined) | 74% (inactive)
CC(Nc1ccc(-c2nc(-c3ccccn3)no2)cc1[N+](=O)[O-])c1ccccc1 (centres undefined) | 19% (active)
CCN1CCN(C(=O)c2cnn(-c3cccc(C)c3)c2C2CCN(C(=O)OC(C)(C)C)CC2)CC1 | 89% (inactive)
CC(=O)OC1COC(N2CCc3ccccc32)C(OC(C)=O)C1OC(C)=O (centres undefined) | 97% (inactive)
Cc1ccccc1NC(=O)C(=O)NCC(c1ccc2c(c1)OCO2)N1CCN(c2ccccc2)CC1 (centres undefined) | 73% (inactive)

Structure (SMILES) | survival
Cc1ccc2sc(N(CCCN(C)C)C(=O)c3ccco3)nc2c1C | 128% (inactive)
CCCCOc1ccc(C2c3c(oc4ccccc4c3=O)C(=O)N2c2nc(C)c(C(=O)OCC)s2)cc1OC (centres undefined) | 55% (inactive)
CCC1CN(C(=O)NCc2ccccc2)c2cc(C)ccc2O1 (centres undefined) | 51% (inactive)
COc1cccc(CNC(=O)Cn2c(=O)n3nc(-c4cccc(F)c4)nc3c3ccccc32)c1 | 77% (inactive)
CN(C)S(=O)(=O)N(CC(=O)NCCSCc1ccc(Cl)cc1Cl)c1ccccc1 | 47% (active)
Cc1cc(OCC(=O)Nc2cc(-c3nc4ccccc4[nH]3)ccc2C)ccc1Cl | 96% (inactive)
COc1ccccc1NC(=O)C1CCN(c2cnccn2)CC1 | 54% (active)
Cc1ccc(Cl)cc1NC(=O)C1CCN(C(=O)c2cnn(-c3ccccc3)c2-n2cccc2)CC1 | 71% (inactive)
CCC(CC)C(=O)Nc1nnc(S(=O)(=O)N2CCc3ccccc32)s1 | 73% (inactive)
Cc1cccc(N2CCN(C(=O)c3cc4c(=O)oc5ccccc5c4s3)CC2)c1C | 66% (inactive)
CC(NC(=O)C(=O)Nc1c2c(nn1-c1ccccc1)CSC2)c1ccccc1 (centres undefined) | 61% (inactive)
Cc1ccc(CCNC(=O)CCCn2c(=O)c3cccn3c3ccc(F)cc32)cc1 | 33% (active)
Cc1ccc(-n2nc(C(=O)N3CCC(C)CC3)c(=O)n(C)c2=O)cc1 | 86% (inactive)
COC(=O)c1c(NC(=O)COc2ccc(C(C)C)cc2)sc2c1CCCC2 | 47% (inactive)
CCOc1ccc(CCNC(=O)c2c(C)oc3ncn(CC(C)C)c(=O)c23)cc1 | 72% (inactive)
CCc1ccccc1N(CC)C(=O)C1CCN(c2ncnc3c2nc2n3CCCCC2)CC1 | 83% (inactive)
COc1ccc(-c2nc3ccc(NS(=O)(=O)c4ccc(Cl)cc4)cc3o2)cc1 | 23% (active)
O=C(Cc1ccc(F)cc1)Nc1nncs1 | 99% (inactive)
CCCCN(C)C(=O)CN1C(=O)c2cccnc2Oc2ccc(Cl)cc21 | 89% (inactive)
CCC(O)c1nc2ccccc2n1Cc1cccc(Cl)c1 (centres undefined) | 83% (inactive)
CCOC(=O)c1cccc(NC(=O)CSc2nc3cc4ccccc4cc3[nH]2)c1 | 36% (active)
CCC1CCCCN1CCCNC(=O)c1cc2c(Cl)nc3ccc(C)cc3c2s1 (centres undefined) | 67% (inactive)
CCOC(=O)c1sc2cccc(F)c2c1S(=O)(=O)Nc1ccccc1F | 99% (inactive)
CCC(=O)N1c2ccc(S(=O)(=O)CCC(=O)N3CCN(c4cc(C)ccc4C)CC3)cc2CC1C (centres undefined) | 85% (inactive)

Structure (SMILES) | survival
Cc1ccc(-n2nc(C)c(C(=O)NCCCN3CCN(c4cccc(Cl)c4)CC3)c2-n2cccc2)cc1 | 0% (active)
COc1ccc(-c2cc(C(=O)NCCc3ccccc3)c3cc(C(C)C)ccc3n2)cc1 | 76% (inactive)
CCOC(=O)c1c(C)[nH]c(C)c1S(=O)(=O)N1CCC(C(=O)Nc2ccc(C)c(Cl)c2)CC1 | 79% (inactive)
CCS(=O)(=O)c1ncc(Cl)c(C(=O)N2CCN(c3cccc(Cl)c3)CC2)n1 | 8% (active)
O=C(Cn1cnc2c(cnn2-c2ccccc2)c1=O)c1ccccc1 | 55% (inactive)
COc1ccccc1NC(=O)N(Cc1cc2c(C)ccc(C)c2[nH]c1=O)CC1CCCO1 (centres undefined) | 94% (inactive)
CC(=O)Nc1ccc(-c2nnc(SCC(=O)c3ccc([N+](=O)[O-])cc3)o2)cc1 | 66% (inactive)
Cc1oc(-c2cccc(Cl)c2)nc1CSc1nnc(C)n2c1cc1occc12 | 79% (inactive)
Cc1cc(C)c2c(-n3cccc3)c(C(=O)NCCc3ccccc3)sc2n1 | 90% (inactive)
Cc1ccc(S(=O)Cc2ccc(C(=O)NC3CCCCCC3)o2)cc1 (centres undefined) | 121% (inactive)
Cc1ccc(NS(=O)(=O)c2ccc3c(c2)NC(=O)CCS3)c(Br)c1 | -1% (active)
CC(c1ccccc1F)n1cc(C(=O)NCCCn2ccnc2)nn1 (centres undefined) | 96% (inactive)
COC(=O)c1ccccc1NC(=O)c1c(NC(=O)c2ccco2)sc2c1CCC(C(C)(C)C)C2 (centres undefined) | 137% (inactive)
Cc1ccc(S(=O)(=O)c2cnc(SCC(=O)Nc3cc(C)cc(C)c3)nc2N)cc1 | 102% (inactive)
COC(=O)C1C(=O)NC(S)=C(C#N)C1c1ccccc1Cl (centres undefined) | 89% (inactive)
COCCNC(=O)c1cc2ccccc2o1 | 104% (inactive)
CCOc1ccc(NC(=O)N2CCC(CN3CCC(C)CC3)CC2)cc1 | 117% (inactive)
CCOc1ccccc1NC(=O)N(C)CCc1c(C)nn(CC)c1C | 120% (inactive)
CCN(c1ccc(OC)cc1)S(=O)(=O)c1ccc2[nH]c3c(c2c1)CCCCC3 | 80% (inactive)
CCN(CC)S(=O)(=O)c1ccc(-c2nnc(SCC(=O)Nc3nc4ccccc4s3)o2)cc1 | 66% (inactive)
O=C(O)c1cccc2cc[nH]c12 | 101% (inactive)
O=C(NCCc1ccc(Cl)cc1)c1ccc2c(c1)N(Cc1ccc(F)cc1Cl)C(=O)CS2 | 49% (inactive)
COc1cccc(CNC(=O)CCCn2c(=O)c3cccn3c3ccc(F)cc32)c1OC | 43% (active)
CC(C)Oc1ccc(CNC(=O)CCCn2c(=O)c3cccn3c3cccnc32)cc1 | 111% (inactive)

Structure (SMILES) | survival
COc1cccc(CNC(=O)c2c(C)oc3ncnc(N4CCOCC4)c23)c1 | 87% (inactive)
CCCCn1c(SCC(=O)Nc2cccc(OC)c2)nc2c(sc3ccccc32)c1=O | 88% (inactive)
CCC(Sc1nc2c(sc3ccccc32)c(=O)n1CCc1ccccc1)C(=O)N(CC)CC (centres undefined) | 54% (inactive)
Nc1nc(CSc2ccccn2)nc(Nc2ccccc2)n1 | 97% (inactive)
Cc1ccc(-c2noc(CNC(=O)c3ccc(C)c(Cl)c3)n2)cc1 | 49% (inactive)
COC(=O)c1c(-c2cccs2)csc1NC(=O)c1ccc(C(C)C)cc1 | 73% (inactive)
CCC(=O)NC1CCNCC1 | 76% (inactive)
CCCOc1cccc(C2c3c(oc4ccc(F)cc4c3=O)C(=O)N2CCc2ccc(OC)cc2)c1 (centres undefined) | 92% (inactive)
CCSc1ncc(Cl)c(C(=O)Nc2sc3c(c2C(=O)NCCCOC)CCCC3)n1 | 108% (inactive)
COc1ccccc1/C=C/c1nc2ccccc2n1C(C)C | 8% (active)
COc1ccc(-c2nnc(SCC(=O)NC3CCCC3)nc2-c2ccc(OC)c(OC)c2)cc1OC | 47% (active)
COc1ccc(-c2noc(CCC(=O)Nc3ccccc3Cl)n2)cc1OC | 97% (inactive)
CC1=CC(C)(C)N(CC(=O)c2ccccc2)c2ccc(C)cc21 | 97% (inactive)
Cc1cc(C)c(Cn2c3ccccc3c3cnn(CC(=O)N4CCCCC4)c(=O)c32)c(C)c1 | 126% (inactive)
COc1ccc(CNC(=O)CSc2n[nH]c(-c3ccc(F)cc3)n2)cc1 | 109% (inactive)
O=C(O)CN1C(=O)/C(=c2\sc3nc4ccccc4n3c2=O)c2ccccc21 | 81% (inactive)
Cn1c(CNC(=O)CSc2n[nH]c(-c3ccccc3Cl)n2)nc2ccccc21 | 75% (inactive)
Cc1ccc(NC(=O)CSc2nc3ccccc3n2CC(=O)N2CCC(C)CC2)cc1C | 17% (active)
COc1ccc(C(=O)c2cnc3ccc(C)cc3c2S(=O)(=O)c2ccccc2)cc1 | 69% (inactive)
Cc1ccc(-c2nn(CC(=O)NCc3ccccc3)c3c2cnc2ccc(F)cc23)cc1C | 75% (inactive)
Cc1ccc(C(C(=O)NC2CCCCC2)N(C(=O)Cc2c[nH]c3ccccc23)C2CC2)o1 (centres undefined) | 94% (inactive)
Cc1ccc2c(c1)c(=O)c1ccccc1n2CCCC(=O)Nc1ccc(Cl)cc1C | 45% (active)
